Pf growth 96h = Primary qHTS for delayed death inhibitors of the malarial parasite plastid, 96 hour incubation. P. falciparum luciferase reporter growth, 96 h. AID 504834, 2011. 320,000 tested, 6.9% active. Potency, µM (titrated, usually from 28.7 µM), without a hit: top-dose activity change, negative = inhibition, usual class: inhibitors; further: potency means the concentration at half of the fitted maximal effect; on the % scale 0 is the no-effect control and ±100 the full control effect
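Two parasite generations (96 h, 37 C, 5% CO2) of compound exposure in infected erythrocytes (0.05% parasitemia, 2% hematocrit). Luciferase-reporter P. falciparum; decreased luminescence indicates inhibited growth, aimed at apicoplast-acting delayed death.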
Shiga toxin inh = A qHTS for Small Molecule Inhibitors of Shiga Toxin | Vero cells, Shiga toxin protein synthesis inhibition reporter | inhibition, % at 38.7 µM | 290,000 tested, 9.2% active; in the data active means inhibition mostly above about 28%, no sharp cut-off; inactive means mostly below about 43%; further: 0% is about no effect
MARV entry inh = qHTS for inhibitors of binding or entry into cells for Marburg Virus. Marburg virus pseudotyped entry inhibition, cell reporter. Potency, µM (top dose mostly 37.8 µM), for the others: at the highest dose activity change, negative = inhibition, most hits filed as inhibitors. 300,000 tested, 1.8% active; calls by dose curve; tested in HEK293 cells; further: potency means the concentration at half of the fitted maximal effect; on the % scale 0 is the no-effect control and ±100 the full control effect
Cycloheximide cs = Cycloheximide Counterscreen for Small Molecule Inhibitors of Shiga Toxin; 300,000 tested, 12% active; max response, %; cell reporter, cycloheximide protein synthesis inhibition counterscreen; in the data active means max response mostly above about 13%, no sharp cut-off; inactive means mostly below about 14%; further: read at 38.3 µM for the half of the compounds with a filed dose; 0% is about no effect
Lassa entry inh = qHTS for Inhibitors of binding or entry into cells for Lassa Virus | Potency, µM (top dose mostly 37.9 µM), inactives show top-dose activity change, negative = inhibition, usual class: inhibitors | Lassa virus pseudotype entry inhibition, cell reporter | 300,000 tested, 1.2% active; calls by dose curve; tested in HEK293 cells; further: potency means the concentration at half of the fitted maximal effect; on the % scale 0 is the no-effect control and ±100 the full control effect; nearly all actives have a fitted effect of over 50% in size
Pf growth 48h = Primary qHTS for delayed death inhibitors of the malarial parasite plastid, 48 hour incubation | P. falciparum luciferase growth in erythrocytes, 48 h | Potency, µM (titrated, usually from 28.7 µM), for inactives: at the highest dose activity change, negative = inhibition, hits mostly inhibitors | 310,000 tested, 5.9% active; further: potency means the concentration at half of the fitted maximal effect; on the % scale 0 is the no-effect control and ±100 the full control effect
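Compounds are pin-transferred into medium, infected erythrocytes (2% hematocrit, 0.1% parasitemia final) are added, and plates sit one parasite generation at 37 C in 5% CO2. Detection reagent is then added and luminescence measured.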
An asterisk follows results filed as active; ? = inconclusive; / = not tested or not shown; ! = a repeat was not active; [ ] = remark or other dose. The list is not random: actives were taken first. Their share in the collection is about 19%. Unless noted, the call rests on the fitted dose curve; in most records, active means well fitted inhibition curve with a large enough effect; inconclusive means small, poorly fitted or top-dose-only effect, or another doubt; inactive means no such curve, though single readings can be large or run the other way.

SMILES | Pf growth 96h | Shiga toxin inh | MARV entry inh | Cycloheximide cs | Lassa entry inh | Pf growth 48h
COc1ccc(NC(=O)CN2CCN(c3ccccc3F)CC2)c(OC)c1 | / | / | / | / | -19%[46.1 µM] | /
CCCOc1cccc(C(=O)NC(=S)Nc2cccc(C(F)(F)F)c2)c1 | ? | 28 | 4% | -1 | ? | /
COCCN1Cc2cccc(C(=O)NCC3CCN(CC(C)C)C3)c2C1=O (stereo unspecified) | 11% | -4 | -1%[46.1 µM] | -3 | 13%[46.1 µM] | ?
CN(C(=O)COC(=O)c1cccnc1Nc1cccc(C(F)(F)F)c1)C1CCS(=O)(=O)C1 (stereo unspecified) | -11% | -6 | -10% | -3 | -1% | 10%
O=C(CSc1nnc(-c2ccco2)o1)NC1CCCCCC1 | 1% | -9 | 1% | -3 | -1% | /
CN(C)S(=O)(=O)c1cccc(NC(=O)CSc2nc3c(cc2C#N)C(=O)CC(C)(C)C3)c1 | ? | 7 | ? | 1 | ? | 9.3µM*
COc1ccc(-c2cc(C(=O)NCC3CCCO3)c3ccccc3n2)c(OC)c1 (stereo unspecified) | ? | 2 | -18%[46.1 µM] | -3 | -20%[46.1 µM] | -53%
O=C(O)c1cc(N2C(=O)CCC2=O)ccc1NCc1cccnc1 | 36% | 2 | / | -10 | / | 10%
COc1ccccc1N1CCN(C2=Nc3cccc4cccc2c34)CC1 | 19% | 69 | 6.3µM* | 34* | ? | 338%
CCN(CC)S(=O)(=O)c1cc(C(=O)OCC(=O)Nc2ccc(-c3nc4ccc(C)cc4s3)cc2)ccc1F | 198% | 92* | ? | 63* | 3.2µM*! | 178%
CCOc1ccc(C2=CSC3=NCCN23)cc1 | 33% | -3 | -1% | -4 | 4% | ?
Cc1ccc(-c2ccc(CCC(=O)O)n2-c2cccc(O)c2)cc1 | / | 121* | 13%[46.1 µM] | 40* | 11%[46.1 µM] | 131%
COc1cccc(CNC(=O)C2CCC(=O)N(CCc3cccc(F)c3)C2)c1 (stereo unspecified) | 0% | 13 | -2% | 2 | -5% | 9%
O=[N+]([O-])c1ccc(C2Oc3ccccc3C3CC(c4ccccc4)=NN32)s1 (stereo unspecified) | ? | 114* | ? | 61* | ? | 0%
CSCCC(NS(=O)(=O)c1ccccc1)C(=O)OCc1nc2ccsc2c(=O)[nH]1 (stereo unspecified) | -3% | / | ? | / | -6% | 1%
CCNC(=S)Nc1scc(-c2ccccc2)c1C(=O)OCC | 20% | 6 | -19% | -3 | -5% | -1%
CCCSc1nc(=O)c2c(n1C)NC(=O)CC2c1cccc(F)c1F (stereo unspecified) | / | / | 4%[46.1 µM] | / | -6%[46.1 µM] | /
O=C(NCc1cccnc1)c1cc(-c2ccco2)on1 | 4% | 75* | 21% | 44* | -1% | 105%
Cc1cc(C)nc(OC(=O)c2ccc(Cl)cc2Cl)n1 | 48% | -17 | / | 17* | / | 9%
CCC(C)(C)c1ccc(OCCN2C(=O)NC(C)(C)C2=O)cc1 | -1% | -20 | 3% | -2 | -20% | /
CCn1c(CNc2ccc(F)cc2)nnc1SCC#N | 16% | 2 | 17%[46.1 µM] | -2 | -14% | 10%
COc1ccc(C(=O)NC(Oc2ccccc2)C(Cl)(Cl)Cl)cc1 (stereo unspecified) | ? | -10 | -22% | 1 | -13% | 64%
Cc1ccc(/C=C/C(=O)OCc2nc(N)nc(Nc3ccccc3C)n2)o1 | 0% | -7 | / | -2 | / | 7%
Cc1cc2[nH]c(=O)c(=O)[nH]c2cc1S(=O)(=O)NCc1ccc(F)cc1 | / | / | / | / | 8%[46.1 µM] | /
Cn1nc(-c2ccccc2)c(C#N)c1Sc1cccc(Cl)c1 | 10µM* | -8 | -14% | 10 | 19% | ?
SMILES | Pf growth 96h | Shiga toxin inh | MARV entry inh | Cycloheximide cs | Lassa entry inh | Pf growth 48h
COc1ccc2oc(=O)c(-c3csc(Nc4cccc(O)c4)n3)cc2c1 | 42% | 58* | ? | 48* | ? | 18%
C(=N\Nc1nc(-c2ccccc2)cs1)/c1ccco1 | -19% | 61* | ? | 38* | ? | 4%
COc1ccc(-c2nsc(C(=O)N(c3ccc(F)cc3)C(C(=O)NC3CCCC3)c3ccc(OC)cc3)c2N)cc1 (stereo unspecified) | / | -2 | ? | -6 | 1% | 2.6µM*
COc1ccccc1CNC(=O)c1cc(-c2cccnc2)nc2ccccc12 | -10% | 14 | -42%[46.1 µM] | 18 | ? | 10µM*
O=S(=O)(Nc1cccnc1)c1ccc(C2CCCCC2)cc1 | 29% | -13 | ? | -5 | 21% | /
C=CCn1c(=NC(=O)C2COc3ccccc3O2)sc2cc(S(N)(=O)=O)ccc21 (stereo unspecified) | ? | -10 | 13% | 0 | 2% | -18%
CC(C)CCNC(=S)Nc1ccc([N+](=O)[O-])cc1 | 18% | 56 | ? | 30* | ? | ?
Cc1ccc(NC(=O)C2CC2c2ccccc2)c([N+](=O)[O-])c1 (stereo unspecified) | ? | 34* | 16%[46.1 µM] | 35* | ? | 33%
CCC(Cc1ccccc1)NC(=O)c1cccc(Nc2nc3ccccc3nc2-n2nc(C)cc2C)c1 (stereo unspecified) | / | / | 12%[46.1 µM] | / | 15%[46.1 µM] | /
O=C(C(O)c1ccccc1)N1N=C(c2ccccc2)CC1(O)C(F)(F)F (stereo unspecified) | 13% | -8 | ? | -1 | -1%[46.1 µM] | 43%
CCOC(=O)C(=CNc1ccc(NC2=NCC(C)S2)cc1)C(=O)OCC (stereo unspecified) | 0% | -7 | ? | -5 | ? | 9.3µM*
Cn1nc(C(F)(F)F)c(C(=O)Nc2ccc(F)cc2F)c1Sc1ccc(Cl)cc1 | 12µM* | -3 | 2% | 0 | 0% | ?
CN(C(=O)COC(=O)c1cccnc1Nc1ccccc1F)C1CCS(=O)(=O)C1 (stereo unspecified) | 91% | 65* | 32% | 28* | 12% | 76%
COc1ccc(N/N=C(\C#N)C(=N)SCc2ccccc2)cc1 | -13% | -17 | / | 8 | / | ?
COC(=O)c1ccc(NC(=O)c2cccc(OC)c2)cc1 | -3% | 91* | ? | 57* | -22% | 40%
COc1cccc(-c2cc(C(=O)O)no2)c1 | 26% | -6 | -3% | -5 | 5% | /
CCS(=O)(=O)n1nc(-c2ccc(C)cc2)nc1N | / | 9 | 9%[46.1 µM] | 9.4* | 2% | 8%
COC(=O)c1cccc(NC(=O)c2cc3sccc3n2C)c1 | 3% | 109* | 14% | 29* | 51%[14.3 µM] | 150%
Cc1sc2ncnc(N[C@@H](CCC(=O)O)C(=O)O)c2c1C | -3% | -4 | 19% | -2 | 10% | 3%
Cc1cc(C)c(S(=O)(=O)Nc2ccc(O)cc2)c(C)c1 | -8% | -6 | ? | 1 | -10% | /
Cc1cc2c(cc1S(=O)(=O)C(C)CC(=O)NC1CCC(C)CC1)OCC(=O)N2 (stereo unspecified) | / | / | / | / | 26%[46.1 µM] | /
O=C(NCCc1nc2ccccc2[nH]1)/C(=C/c1ccc2c(c1)OCO2)NC(=O)c1ccccc1 | ? | -5 | -12% | -3 | 15% | 6%
CCC1(c2ccc(F)cc2)NC(=O)N(CC(=O)c2cc(C)n(C3CC3)c2C)C1=O (stereo unspecified) | ? | / | -2% | / | ? | 15µM*
